Reference: the supplement of paper PMC6522484
Structures can show the parent of a compound that is named as a salt. ± gives the standard deviation of the averaged measurements.

How the values were obtained:
DLD1 [1] = assay: cell viability (CellTiter-Glo) relative to plate median (fraction of plate median); higher = more viable cells; conditions: 5 µM; treatment time 24 h; reporter: 7TFP
Outline: (§1)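 Colorectal cancer cell lines stably transduced with lentiviral TCF/Wnt firefly luciferase reporters (7TFP or TCF4/Wnt) were seeded in 384-well plates. 24 h later they received library compounds at a final 5 µM for 24 h. Parallel plates were read for firefly luciferase or CellTiterGlo luminescence on a Tecan F500 reader. Each well's signal was normalised to the plate median (webcellHTS2, additive, no log transformation), and the mean of two independent replicates is reported.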

HCT116 = assay: as above; conditions: 5 µM; treatment time 24 h; reporter: TCF4/Wnt
Outline: as §1

SW480 [2] = assay: as above; conditions: 5 µM; treatment time 24 h; reporter: 7TFP
Outline: as §1

DLD1 [3] = assay: TCF/Wnt firefly luciferase reporter signal relative to plate median (fraction of plate median); higher = higher Wnt reporter signal; conditions: 5 µM; treatment time 24 h; reporter: 7TFP
Outline: as §1

SW480 [4] = assay: as above; conditions: 5 µM; treatment time 24 h; reporter: 7TFP
Outline: as §1

Row | SMILES | cell viability (DLD1 [1]) | cell viability (HCT116) | cell viability (SW480 [2]) | TCF/Wnt firefly luciferase reporter signal (DLD1 [3]) | TCF/Wnt firefly luciferase reporter signal (SW480 [4])
1 | CCC(C)C(=O)OC1[C@@H]2CC3=C4CC(=O)O[C@@H](c5ccoc5)[C@]4(C)CCC3[C@@](C)(C2=O)[C@@H](CC(=O)OC)C1(C)C (stereo not given in full) | 1.085 ± 0.0071 | 1.19 ± 0.092 | 1.18 ± 0.092 | 1.15 ± 0.15 | 0.938 ± 0.088
2 | CCCCCCCCNC(C)C(O)c1ccc(SC(C)C)cc1 (stereo not given) | 0.978 ± 0.021 | 1.05 ± 0.042 | 1.02 ± 0.03 | 1.08 ± 0.099 | 1.09 ± 0.085
3 | CC1(C)[C@@H](O)CC[C@]2(C)[C@H]3C(=O)C=C4[C@@H]5C[C@@](C)(C(=O)O)CC[C@]5(C)CC[C@@]4(C)[C@]3(C)CC[C@@H]12 | 1.01 ± 0.059 | 1.03 ± 0.098 | 1.05 ± 0.057 | 1.04 ± 0.22 | 1.12 ± 0.13
4 | Cc1cc(-n2c(=O)[nH]c(=O)n(C)c2=O)ccc1Oc1ccc(SC(F)(F)F)cc1 | 0.946 ± 0.052 | 1 ± 0.023 | 0.952 ± 0.016 | 0.926 ± 0.013 | 1.04 ± 0.06
5 | Nc1ncnc2c1ncn2[C@@H]1O[C@H](CO)[C@@H](O)[C@@H]1O | 0.9735 ± 0.0078 | 1.01 ± 0.021 | 0.975 ± 0.034 | 1.08 ± 0.064 | 1.05 ± 0.05
6 | O=c1n(CCCN2CCN(c3cccc(Cl)c3)CC2)nc2ccccn12 | 1.005 ± 0.0071 | 0.987 ± 0.12 | 1.01 ± 0.014 | 1.08 ± 0.28 | 0.971 ± 0.083
7 | C=C1C2CCC3(C)C(c4ccoc4)OC(=O)CC13OC1CC(OC(C)=O)C(C)(C)C(CC(=O)OC)C12C (stereo not drawn) [3beta-ACETOXYDEOXYANGOLENSIC ACID, METHYL ESTER] | 0.908 ± 0.14 | 0.946 ± 0.033 | 0.995 ± 0.05 | 0.966 ± 0.13 | 0.8955 ± 0.0021
8 | CCN(CC)CCOC(=O)C(c1ccccc1)c1ccccc1 | 0.982 ± 0.068 | 0.972 ± 0.054 | 0.917 ± 0.036 | 0.904 ± 0.14 | 0.929 ± 0.0057
9 | CO/N=C(\C(=O)N[C@@H]1C(=O)N2C(C(=O)OCOC(=O)C(C)(C)C)=C(/C=C\c3scnc3C)CS[C@H]12)c1csc(N)n1 | 1.025 ± 0.0071 | 0.985 ± 0.0042 | 0.901 ± 0.0071 | 0.809 ± 0.029 | 0.854 ± 0.14
10 | C[C@@H]1CC(=O)O[C@H](C)Cc2cc(O)cc(O)c2C(=O)O[C@H](C)CC(=O)O[C@H](C)Cc2cc(O)cc(O)c2C(=O)O[C@H](C)CC(=O)O1 | 0.982 ± 0.0014 | 0.997 ± 0.047 | 1.01 ± 0.026 | 1.05 ± 0.028 | 0.918 ± 0.042
11 | O=C(O)c1cc(=O)c(O)c2c(O)c(O)c(O)cc2c1 | 0.948 ± 0.066 | 0.82 ± 0.04 | 1 ± 0.05 | 0.806 ± 0.25 | 0.993 ± 0.12
12 | COc1ccc(-c2cc(=O)c3c(OC)c(OC)c(OC)c(OC)c3o2)cc1 | 1 ± 0.064 | 0.932 ± 0.059 | 1.05 ± 0.05 | 1.13 ± 0.042 | 0.961 ± 0.0028
13 | CC(=O)O[C@H]1CC[C@]2(C)[C@H]3CC=C4[C@@H]5CC(C)(C)CC[C@]5(C)CC[C@@]4(C)[C@]3(C)CC[C@H]2C1(C)C [beta-AMYRIN ACETATE] | 0.982 ± 0.054 | 0.965 ± 0.025 | 1.03 ± 0.021 | 1.145 ± 0.0071 | 1.07 ± 0.014
14 | CC(N)C(=O)OC(C)(C)Cc1ccc(Cl)cc1 (stereo not given) | 1.11 ± 0.042 | 1.15 ± 0.064 | 1.02 ± 0.036 | 0.945 ± 0.013 | 0.879 ± 0.1
15 | CCCCC(=O)N(Cc1ccc(-c2ccccc2-c2nnn[nH]2)cc1)[C@H](C(=O)O)C(C)C | 0.908 ± 0.081 | 0.988 ± 0.17 | 1 ± 0.054 | 0.985 ± 0.078 | 0.919 ± 0.09
16 | NC[C@H]1O[C@H](O[C@H]2[C@H](O)[C@@H](O[C@H]3O[C@H](CO)[C@@H](O)[C@H](N)[C@H]3O)[C@H](N)C[C@@H]2N)[C@H](N)C[C@@H]1O | 0.854 ± 0.012 | 0.922 ± 0.073 | 0.998 ± 0.06 | 0.992 ± 0.0042 | 1.05 ± 0.076

Row | SMILES | cell viability (DLD1 [1]) | cell viability (HCT116) | cell viability (SW480 [2]) | TCF/Wnt firefly luciferase reporter signal (DLD1 [3]) | TCF/Wnt firefly luciferase reporter signal (SW480 [4])
17 | O=C(O)c1cccnc1C(=O)O | 1.07 ± 0.021 | 1.095 ± 0.0071 | 1.03 ± 0.014 | 1.04 ± 0.15 | 1.1 ± 0.085
18 | CN(C)[C@@H]1C(O)=C(C(N)=O)C(=O)[C@@]2(O)C(O)=C3C(=O)c4c(O)cccc4[C@@](C)(O)[C@H]3C[C@@H]12 | 0.988 ± 0.074 | 1.04 ± 0.093 | 1 ± 0.024 | 0.911 ± 0.11 | 0.839 ± 0.031
19 | Cc1cc(/C=C/c2ccc3cc(N(C)C)ccc3[n+]2C)c(C)n1-c1ccccc1 | 0.899 ± 0.057 | 0.592 ± 0.17 | 0.852 ± 0.08 | 0.774 ± 0.1 | 0.588 ± 0.085
20 | C[N+](C)(C)CC(=O)O | 0.9965 ± 0.005 | 0.98 ± 0.042 | 0.926 ± 0.036 | 0.906 ± 0.1 | 0.9215 ± 0.0064
21 | Oc1cc(O)c2c(c1)O[C@H](c1cc(O)c(O)c(O)c1)[C@H](O)C2 | 0.94 ± 0.059 | 0.897 ± 0.19 | 0.973 ± 0.024 | 0.925 ± 0.024 | 1.07
22 | Cc1cc(O)cc(=O)o1 | 1.05 ± 0.064 | 1.07 ± 0.05 | 1.04 ± 0.028 | 0.988 ± 0.1 | 1.03 ± 0.21
23 | COc1ccc(C=CC(=O)O)cc1OC | 0.993 ± 0.0099 | 1.06 ± 0.085 | 1.02 ± 0.053 | 1.12 ± 0.042 | 0.987 ± 0.033
24 | C[C@H]1[C@H](C)CC[C@]2(C(=O)O)CC[C@]3(C)C(=CC[C@@H]4[C@@]5(C)CC[C@H](O)C(C)(C)[C@@H]5CC[C@]43C)[C@H]12 | 0.978 ± 0.014 | 1.04 ± 0.014 | 1.03 ± 0.021 | 1.07 ± 0.057 | 1.06 ± 0.014
25 | O=C(O)c1ccccc1Nc1cccc(C(F)(F)F)c1 | 0.967 ± 0.0099 | 0.934 ± 0.042 | 0.95 ± 0.011 | 0.96 ± 0.057 | 1.07 ± 0.064
26 | COc1cc(O)c2c(=O)cc(-c3ccc(OC)c(-c4c(O)cc(O)c5c(=O)cc(-c6ccc(O)cc6)oc45)c3)oc2c1 [GINKGETIN, K salt] | 0.994 ± 0.079 | 0.899 ± 0.04 | 0.9925 ± 0.0092 | 1.1 ± 0.15 | 1.16 ± 0.2
27 | CCOc1ccc(C(=O)c2ccc(OC)c(O)c2O)cc1 | 1.01 ± 0.052 | 1.07 ± 0.028 | 1 ± 0.038 | 0.966 ± 0.025 | 1.03 ± 0.021
28 | COc1ccc(C(=O)CC(=O)O)c2c1C=CC(C)(C)O2 | 1 ± 0.013 | 0.978 ± 0.19 | 0.961 ± 0.098 | 0.991 ± 0.056 | 0.859 ± 0.042
29 | CC(=O)OCC(=O)[C@@]1(O)CC[C@H]2[C@@H]3CCC4=CC(=O)CC[C@]4(C)[C@H]3C(=O)C[C@@]21C | 1.04 ± 0.021 | 1 ± 0.079 | 1.12 ± 0.12 | 1.05 ± 0.021 | 1.04 ± 0.13
30 | COc1ccc2c(c1)OC[C@@H](Cc1ccc(OC)c(OC)c1)[C@H]2O | 1.09 ± 0.078 | 1.06 ± 0.11 | 0.993 ± 0.095 | 0.944 ± 0.011 | 0.94 ± 0.018
31 | O=c1[nH]c(=O)n([C@H]2C[C@H](O)[C@@H](CO)O2)cc1F | 0.609 ± 0.026 | 1.05 ± 0.057 | 0.963 ± 0.024 | 0.688 ± 0.12 | 0.971 ± 0.069
32 | CCC(=O)NCC[C@@H]1CCc2ccc3c(c21)CCO3 | 1.04 ± 0.021 | 1.15 ± 0.092 | 1.06 ± 0.028 | 0.827 ± 0.037 | 0.91 ± 0.023
